Source: PubChem
Yeast superoxide: reduction of superoxide in aged yeast, primary screen, HTS | superoxide response (% of plate mean), % at 10 µM | S. cerevisiae aged cells, superoxide DHE fluorescence; active compounds read low | hit rate 0.18% among 330,000 | AID 2690, 2010;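 active = superoxide response under a set limit, about three screen SD below normal, cut at about 65% in these data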;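 note: yeast aged for seven days with compound at 30 °C before DHE staining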
MPTP block: mitochondrial permeability transition pore inhibitors, primary screen, biochemical, isolated mouse mitochondria, absorbance | Ca2+ swelling absorbance, 30 min | inhibition, % at 10 µM | hit rate 1.4% among 360,000;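 active = inhibition of 50% or more, scaled per plate between neutral and stimulator controls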
H9c2 protect: cardioprotection against H2O2-induced cell death, primary screen, uHTS, H9c2 cells, ATPLite luminescence; AID 588492, 2011; H9c2 cardiomyocytes, H2O2 injury protection, 2 h; protection from H2O2 cell death, % at 20 µM; hit rate 0.63% among 360,000;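 active = compounds giving at least 50% protection of heart cells from peroxide-induced death in the single-dose screen, raw or plate-pattern-corrected value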
FAS TE block: FAS thioesterase domain inhibitors, primary screen, biochemical, fluorescence intensity, uHTS; Fatty acid synthase (Homo sapiens), P49327; recombinant FAS-TE, OMFH fluorogenic substrate, fluorescence endpoint; inhibition, % at 15 µM; hit rate 0.67% among 360,000; AID 602261, 2012;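 active = compounds whose normalised, plate-corrected inhibition of enzyme fluorescence in the single-dose primary screen is 50% or more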
Target sequence (P49327 whole entry, looked up, the tested form may be a part): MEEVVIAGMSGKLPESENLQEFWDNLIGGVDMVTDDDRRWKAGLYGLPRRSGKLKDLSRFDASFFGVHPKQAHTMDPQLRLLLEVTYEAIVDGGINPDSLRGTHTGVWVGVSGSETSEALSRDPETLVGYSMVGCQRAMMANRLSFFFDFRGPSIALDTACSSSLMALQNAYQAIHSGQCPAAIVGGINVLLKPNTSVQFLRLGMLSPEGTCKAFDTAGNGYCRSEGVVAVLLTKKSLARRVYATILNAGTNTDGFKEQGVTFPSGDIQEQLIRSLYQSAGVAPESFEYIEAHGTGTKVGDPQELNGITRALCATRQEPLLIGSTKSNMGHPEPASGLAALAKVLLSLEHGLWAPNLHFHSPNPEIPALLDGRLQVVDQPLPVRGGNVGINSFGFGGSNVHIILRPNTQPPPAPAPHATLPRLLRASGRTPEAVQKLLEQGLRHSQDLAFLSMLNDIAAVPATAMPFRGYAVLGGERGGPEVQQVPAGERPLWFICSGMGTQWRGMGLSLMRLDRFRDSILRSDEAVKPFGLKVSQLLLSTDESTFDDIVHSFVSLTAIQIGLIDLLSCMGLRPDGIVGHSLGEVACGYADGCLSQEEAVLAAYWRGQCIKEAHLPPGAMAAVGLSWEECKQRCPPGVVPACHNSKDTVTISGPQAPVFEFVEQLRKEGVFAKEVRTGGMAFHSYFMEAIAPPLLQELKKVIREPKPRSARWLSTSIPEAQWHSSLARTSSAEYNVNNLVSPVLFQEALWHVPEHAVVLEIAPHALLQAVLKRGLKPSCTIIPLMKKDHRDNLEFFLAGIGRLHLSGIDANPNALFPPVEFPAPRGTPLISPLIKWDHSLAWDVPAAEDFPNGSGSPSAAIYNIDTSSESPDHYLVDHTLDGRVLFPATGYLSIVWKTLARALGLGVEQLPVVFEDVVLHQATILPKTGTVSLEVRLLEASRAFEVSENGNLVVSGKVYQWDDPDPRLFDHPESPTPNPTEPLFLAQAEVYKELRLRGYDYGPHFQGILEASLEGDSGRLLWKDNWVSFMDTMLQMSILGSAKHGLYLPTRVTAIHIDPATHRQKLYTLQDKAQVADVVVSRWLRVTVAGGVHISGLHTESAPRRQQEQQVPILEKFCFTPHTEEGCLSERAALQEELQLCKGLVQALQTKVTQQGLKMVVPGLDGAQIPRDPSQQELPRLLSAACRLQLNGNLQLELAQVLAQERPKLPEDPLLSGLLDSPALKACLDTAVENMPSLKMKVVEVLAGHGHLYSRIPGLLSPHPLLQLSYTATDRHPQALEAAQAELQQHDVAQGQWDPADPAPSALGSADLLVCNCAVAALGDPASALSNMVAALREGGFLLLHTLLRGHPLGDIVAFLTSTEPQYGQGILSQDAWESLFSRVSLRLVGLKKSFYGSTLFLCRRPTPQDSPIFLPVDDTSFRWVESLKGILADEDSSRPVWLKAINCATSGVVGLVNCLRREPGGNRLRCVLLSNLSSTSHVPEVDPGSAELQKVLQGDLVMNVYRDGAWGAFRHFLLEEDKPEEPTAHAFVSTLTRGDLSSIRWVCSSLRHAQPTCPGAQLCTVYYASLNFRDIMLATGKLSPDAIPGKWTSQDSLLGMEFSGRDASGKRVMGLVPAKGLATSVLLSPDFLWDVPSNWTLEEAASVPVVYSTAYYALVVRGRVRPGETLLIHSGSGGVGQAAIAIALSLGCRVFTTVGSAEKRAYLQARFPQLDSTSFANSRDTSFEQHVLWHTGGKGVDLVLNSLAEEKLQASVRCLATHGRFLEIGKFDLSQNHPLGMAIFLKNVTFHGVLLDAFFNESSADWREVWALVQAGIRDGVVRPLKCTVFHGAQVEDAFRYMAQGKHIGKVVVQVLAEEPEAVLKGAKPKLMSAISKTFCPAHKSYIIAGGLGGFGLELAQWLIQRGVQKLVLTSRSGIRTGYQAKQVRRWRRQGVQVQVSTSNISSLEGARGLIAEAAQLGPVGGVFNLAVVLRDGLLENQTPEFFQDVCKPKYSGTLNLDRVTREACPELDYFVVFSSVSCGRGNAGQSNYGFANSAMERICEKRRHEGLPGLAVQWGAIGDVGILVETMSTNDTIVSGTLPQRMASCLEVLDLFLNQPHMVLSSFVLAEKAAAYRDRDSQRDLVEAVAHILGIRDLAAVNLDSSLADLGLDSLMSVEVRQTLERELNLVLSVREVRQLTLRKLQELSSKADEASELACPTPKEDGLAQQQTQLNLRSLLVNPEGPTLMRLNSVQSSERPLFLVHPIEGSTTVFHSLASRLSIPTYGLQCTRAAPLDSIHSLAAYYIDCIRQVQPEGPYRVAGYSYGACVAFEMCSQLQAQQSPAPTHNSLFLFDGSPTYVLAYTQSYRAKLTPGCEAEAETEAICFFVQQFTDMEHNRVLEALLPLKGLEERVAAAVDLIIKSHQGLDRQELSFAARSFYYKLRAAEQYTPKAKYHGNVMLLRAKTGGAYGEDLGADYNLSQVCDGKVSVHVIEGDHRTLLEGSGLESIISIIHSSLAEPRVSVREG
aDG glyco up: activators of alpha-DG glycosylation, primary screen, uHTS, Pro5-aDG cells, AlphaScreen; alpha-DG glycosylation AlphaScreen (IIH6); 0% Pro5, 100% B10-LARGE cell signal; activation, % at 10 µM; hit rate 0.22% among 360,000; AID 624168, 2012;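 active = activation of at least 8% versus controls, or a plate z-score of at least 8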;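 note: Pro5 are CHO cells carrying HIG-tagged alpha-DG that lacks glycosylation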
SUMO Mot1 rescue: yeast Mot1-301 growth rescue at high temperature, primary screen, SUMOylation pathway inhibitor project, S. cerevisiae, ATP luminescence, 38.5C; S. cerevisiae Mot1-301 growth rescue; percent above DMSO median, 100 means doubled; hit rate 1% among 320,000; growth rescue, % at 18.8 µM;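 active = every valid replicate shows activation above 250% relative to neutral control wells; inactive = the rest, any valid replicate at or below 250%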
Hits are given with their value; i = inactive; nt = not tested or not shown; + = active, no number. A selection: hits, their analogues and other compounds. The true share with any hit is near 3.8%.

SMILES | Yeast superoxide | MPTP block | H9c2 protect | FAS TE block | aDG glyco up | SUMO Mot1 rescue
CCN(CC)CCN(C(=O)/C=C/c1cccs1)c1nc2ccc(Cl)cc2s1 | i | i | i | i | i | i
COCCN1CCN(c2c3c(nc4cc(-c5cccc(F)c5)nn24)CCC3)CC1 | i | i | 86 | i | i | i
Cc1nc(-n2[nH]c3c(c2=O)CCCC3)[nH]c(=O)c1Cc1ccccc1 | i | i | 70 | i | i | i
CCC(=O)NCCSc1c[nH]c2ccccc12 | i | i | i | i | i | i
CN(C)S(=O)(=O)Oc1ccc(C(=O)Nc2cccc(Cl)c2)cc1 | i | i | i | i | i | i
O=C(O)C1CCC(N2C(=O)c3cccc([N+](=O)[O-])c3C2=O)CC1 (configuration not stated) | i | i | i | i | i | i
COC(=O)c1ccccc1S(=O)(=O)N1CCC(C(=O)NCc2ccccn2)CC1 | nt | i | i | i | i | nt
CC(C)(C)C(=O)NC(=S)Nc1ccccc1F | i | i | i | i | i | 435.8
COc1ccccc1C(=O)NNC(=O)c1ccccc1F | i | i | i | i | i | i
Cc1cc(N2CCOCC2)nc2ccc(NC(=S)N3CCN(c4ccccc4)CC3)cc12 | i | i | i | i | i | 340
CC(OC(=O)Cc1n[nH]c(=O)c2ccccc12)C(=O)Nc1cc(Cl)cc(Cl)c1 (configuration not stated) | i | i | 56.5 | i | i | i
Cc1ccc(-c2csc(N3CCC(C(N)=O)CC3)n2)cc1 | i | i | i | i | i | i
O=C(CNS(=O)(=O)c1ccc([N+](=O)[O-])cc1)N/N=C/c1ccc(O)cc1O | i | i | 55 | i | i | i
CCCCC(=O)N(C)c1c(C)nc2ccc(C(=O)N(CC)CCN(C)C)cn12 | nt | i | i | i | i | nt
CC(C)N(C(C)C)S(=O)(=O)c1ccc(N2CCc3ccccc3C2)nc1 | i | i | i | i | i | i
COc1ccc(-c2csc(C(C#N)=C(O)CSc3nccn3C)n2)cc1OC | nt | i | 57 | i | i | nt
O=C(CCN1CCN(Cc2ccccc2)CC1)Nc1ccccc1Cl | i | i | i | i | i | 327
O=C(CN1CCCc2ccccc21)N/N=C/c1ccc(O)cc1O | i | i | 52 | i | i | i
Cc1cc2ccccn2c1C(=O)c1ccc([N+](=O)[O-])cc1[N+](=O)[O-] | i | i | i | i | i | 317
Cc1nc(N2CCN(S(=O)(=O)c3ccc(F)cc3)CC2)c2c(C)c(C)sc2n1 | i | i | i | i | i | i
CS(=O)(=O)N1CCN(C(=O)c2cc(-c3cccnc3)nc3ccc(Br)cc23)CC1 | i | i | i | i | i | i
COc1ccc(-n2nc3c(c2NC(=O)c2ccc4c(c2)OCO4)CS(=O)(=O)C3)cc1 | i | i | i | i | i | i
O=C(NCCS(=O)(=O)N1CCN(c2cccc(Cl)c2)CC1)c1ccco1 | i | i | i | i | i | i
COc1ccccc1OC(=O)CCN1c2ccccc2Sc2ccccc21 | i | i | i | i | i | i
O=C(CCc1ccccc1)NCC(=O)N/N=C/c1ccc(O)cc1O | i | i | 53 | i | i | i
SMILES | Yeast superoxide | MPTP block | H9c2 protect | FAS TE block | aDG glyco up | SUMO Mot1 rescue
CC(=O)c1ccc(N2CCN(C(=O)c3cc(-c4cccnc4)nc4ccc(Br)cc34)CC2)cc1 | i | i | 53 | i | i | i
CSc1cccc(N2CC(C(=O)N3CCN(S(=O)(=O)c4ccccc4Cl)CC3)CC2=O)c1 (configuration not stated) | i | i | i | i | i | i
COc1ccc(S(=O)(=O)N(C)C[C@@H]2Oc3cc(C#CC4CCCCC4)ccc3S(=O)(=O)N([C@@H](C)CO)C[C@@H]2C)cc1 | nt | i | i | i | i | nt
COc1cccc(-c2nn3c(-c4ccco4)nnc3s2)c1 | i | i | 73 | i | i | i
O=C(O)c1cccc(N2C(=O)c3ccc4c5c(ccc(c35)C2=O)C(=O)N(c2cccc(C(=O)O)c2)C4=O)c1 | i | i | i | i | i | i
COc1cc(C#N)ccc1OCC(=O)Nc1cccc(S(=O)(=O)N(C)c2ccccc2)c1 | nt | i | i | i | i | nt
O=C(NCCCl)C1Cc2c(ccc3ccccc23)O1 (configuration not stated) | i | i | i | i | i | +
COc1cccc(N2CCc3c(C)nc4ccc(Cl)cc4c32)c1 | i | i | i | i | i | i
O=C(NCc1cccc(Cl)c1)C1CCC(=O)N(CCN2CCOCC2)C1 (configuration not stated) | i | i | i | i | i | i
Cc1onc(-c2ccccc2)c1C(=O)c1c[nH]c(C(=O)NCCCN2CCOCC2)c1 | i | i | i | i | i | i
COC(=O)c1sccc1NC(=O)c1ccc(OC)cc1OC | i | i | i | i | i | 420
COc1ccc(CCC(=O)N2CCN(c3ccccc3)CC2)cc1OC | i | i | i | i | i | i
O=C(COc1ccccc1)Nc1ncc2c(n1)CCCC2=O | i | i | i | i | i | 292
O=C(NCc1nnc2c(C(F)(F)F)cc(Cl)cn12)C1CCCC1 | i | i | i | i | i | i
O=C(N/N=C/c1cccc(O)c1)c1cc(-c2ccc3c(c2)OCO3)n[nH]1 | i | i | 76.5 | i | i | i
CCCN1CCc2c(sc(NC(=O)c3ccc(S(=O)(=O)N4CCN(C(=O)OCC)CC4)cc3)c2C(N)=O)C1 | i | i | i | i | 12 | i
Cc1ccc(NC(=S)N(C)N)cc1Cl | i | i | i | i | i | i
Cc1[nH]c2ccccc2c1/C=N/NC(=O)c1cc(-c2cccs2)[nH]n1 | i | i | 51.0 | i | i | i
COc1cccc(Nc2nc3ccccc3n3nnnc23)c1 | i | i | 68.1 | i | i | nt
COc1cccc(C(=O)N/N=c2\oc3c(OC)cccc3cc2C(=O)NCc2ccccc2)c1 | i | i | 76 | i | i | i
COc1cccc(CN(C)C[C@@H]2OCc3cnnn3CCCC(=O)N([C@H](C)CO)C[C@H]2C)c1 | nt | i | i | i | i | nt
CS(=O)(=O)Nc1ccc(C2=NN(S(C)(=O)=O)C(c3ccc4c(c3)OCO4)C2)cc1 (configuration not stated) | i | i | i | i | i | i
COc1ccc(S(=O)(=O)N(CCCN2CCCC2=O)Cc2cc3cc(C)c(C)cc3[nH]c2=O)cc1 | nt | i | 47 | i | i | nt
COC(=O)c1ccc(N2C(=O)CC(N(C)CCc3ccc(OC)c(OC)c3)C2=O)cc1 (configuration not stated) | i | i | i | i | i | 302.6
